Shown is part of a subset that was picked to be rich in hits.
AmpC detergent = blocks E. coli AmpC beta-lactamase in detergent assay. hit rate 0.041% among 370,000. Potency, µM (doses to about 114 µM), inactives show at the top dose activity change, negative = inhibition, most hits filed as inhibitors. P00811. AID 485294. AmpC hydrolysis of nitrocefin, absorbance 480 nm, 0.01% Triton;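 also: potency is read from the fitted curve at half-maximal effect; 0% = no-compound wells and -100% = no-enzyme wells; nearly all actives have a fitted effect of over 25% in size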
Target sequence (P00811 whole entry, looked up): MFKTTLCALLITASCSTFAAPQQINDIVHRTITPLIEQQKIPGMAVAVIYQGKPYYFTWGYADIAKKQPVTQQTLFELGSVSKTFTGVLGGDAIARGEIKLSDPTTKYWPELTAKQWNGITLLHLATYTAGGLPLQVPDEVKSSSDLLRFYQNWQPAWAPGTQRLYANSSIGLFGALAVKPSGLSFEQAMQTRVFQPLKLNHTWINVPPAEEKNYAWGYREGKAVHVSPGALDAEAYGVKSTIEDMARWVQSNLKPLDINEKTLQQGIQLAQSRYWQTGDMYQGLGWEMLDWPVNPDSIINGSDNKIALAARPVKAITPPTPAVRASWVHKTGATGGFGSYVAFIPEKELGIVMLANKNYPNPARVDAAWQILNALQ
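20 mM phosphate pH 7.0 + 0.01% (detergent screen) or 0.0001% Triton X-100; 5.3 nM AmpC reagent; cpd preinc 15 min RT; nitrocefin (800 uM stock) to start; A480 q20 s × 4 min; Activity was normalised to no-enzyme and no-compound control wells.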
Shiga inhibitor = inhibitors of Shiga toxin in Vero cells; Vero cells, Shiga toxin protein synthesis inhibition reporter; inhibition, % at 38.7 µM; hit rate 9.2% among 290,000; AID 2315; in the data active = inhibition mostly above about 28%, no sharp cut-off; inactive = mostly below about 43%; also: 0% is about no effect
AmpC inh no detg = blocks E. coli AmpC beta-lactamase in detergent-free assay; Potency, µM (top dose mostly 57.1 µM), without a hit: at the highest dose activity change, negative = inhibition, actives largely listed as inhibitors; AmpC nitrocefin hydrolysis, absorbance 480 nm, 0.0001% Triton; AID 485341; hit rate 0.52% among 330,000; P00811;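 also: potency is read from the fitted curve at half-maximal effect; plate controls were no compound for no effect and no enzyme for full effect; nearly all actives have a fitted effect of over 20% in size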
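AmpC (5.3 nM in the dispensed reagent) in 20 mM phosphate pH 7.0 with 0.01% (detergent screen) or 0.0001% Triton X-100 was preincubated with compounds for 15 min at room temperature. Nitrocefin was then added from an 800 uM solution, and hydrolysis was followed at 480 nm.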
SARS PLpro yeast = blocks SARS-CoV papain-like protease in a yeast assay. hit rate 0.19% among 330,000. Potency, µM (series often up to 32.9 µM), inactives show at the highest dose activity, positive = growth rescue, usual class: activators. S. cerevisiae expressing SARS-CoV PLpro, growth rescue; calls by dose curve; also: potency is read from the fitted curve at half-maximal effect; 0% is about no effect; nearly all actives have a fitted effect of over 55% in size
CHX counter = affects cycloheximide protein synthesis inhibition readout, counter-screen; cell reporter, cycloheximide protein synthesis inhibition counterscreen; hit rate 12% among 300,000; max response, %; in the data active = max response mostly above about 13%, no sharp cut-off; inactive = mostly below about 14%; also: read at 38.3 µM for the half of the compounds with a filed dose; 0% is about no effect
AMA1 RON2 block = inhibitors of Plasmodium falciparum AMA1-RON2 interaction | AlphaScreen AMA1-biotinylated RON2 peptide binding | Potency, µM (titrated, usually from 58.2 µM), inactives show at the top dose activity change, negative = inhibition, actives largely listed as inhibitors | hit rate 0.2% among 360,000 | AID 720542;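 also: potency is read from the fitted curve at half-maximal effect; 0% = vehicle wells and -100% = peptide control; nearly all actives have a fitted effect of over 45% in size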
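AMA1 (3D7) with his tag at 25 nM final met compounds first, then biotinylated RON2 peptide at 25 nM; detection used donor plus acceptor beads, 10 µg/mL apiece, read by AlphaScreen after 30 min at room temperature.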
An asterisk follows results filed as active; ? = inconclusive; . = no result shown; [ ] = remark or other dose. Unless noted, calls follow the shape of the dose curve; as a rule, active = well fitted curve in the direction sought with a large enough effect; inconclusive = small, poorly fitted or top-dose-only effect, or another doubt; inactive = no such curve, though single readings can be large; an effect the other way counts as inactive or inconclusive.

SMILES | AmpC detergent | Shiga inhibitor | AmpC inh no detg | SARS PLpro yeast | CHX counter | AMA1 RON2 block
COc1ccc(Nc2ncnc3nc[nH]c23)cc1OC | ? | 10 | 13µM* | -2% | 1 | 1%
Cc1ccc(F)c(NC(=O)c2cncn2-c2ccccc2)c1 | -9% | 2 | -5% | -1% | -2 | 38%
Cc1onc(-c2c(Cl)cccc2Cl)c1C(=O)NC1C(=O)N2C1SC(C)(C)C2C(=O)O (centres undefined) | ? | -9 | ? | 8% | -8 | 24%
Cc1nnc(-c2ccccc2)[nH]c1=O | -6% | -7 | -5% | -2% | 6 | 1%
O=[N+]([O-])c1ccc(N=Cc2sc3ccccc3c2O)cc1 | -8% | 108* | -25% | -18% | 43* | -13%
O=C(N/N=C1\CC(c2ccccc2)Oc2ccccc21)c1ccccn1 (centres undefined) | -3% | 51* | -39% | 0% | 15* | 44%
c1ccc(OCCCCn2cnc3ccccc32)cc1 | -8% | 14 | -4% | -1% | 6 | -5%
COc1cc(C(=S)N2CCCC2)ccc1OC(=O)c1ccc(Cl)cc1[N+](=O)[O-] | ? | -7 | -23% | 24% | 11 | -10%
Cc1cccc(NC(=O)NNC(=O)c2c(Cl)c(C)nn2C)c1 | ? | -4 | -19% | 9% | -3 | 41%
Cc1ccc(/C(O)=C2/C(=O)C(=O)OC2c2ccc(Cl)cc2)cc1 (centres undefined) | ? | 20 | -58% | ? | 24* | 5%
COc1cccc(/C=N/NC(=O)c2ccc(N(C)S(=O)(=O)c3ccccc3)cc2)c1OC | 3% | 2 | -8% | 1% | -5 | 17%
CCOc1ccc(N(CC)C(=O)COc2cc(=O)n(C)c3ccccc23)cc1 | ? | -4 | 25µM* | 3% | -1 | -8%
C/C(=N/NC(=O)c1ccccc1)C1=C(O)CC(C)(C)CC1=O | -3% | -12 | 159% | 0% | -1 | 99%
CCCn1c(NC(=O)c2ccccc2Br)nc2ccccc21 | -12% | 72 | -16% | -1% | 18* | 49%
COc1ccc(/C=N/NC(=O)Cc2cccs2)cc1 | 3% | 64* | -30% | 0% | 62* | 7%
O=C(CSc1nc(=O)n(CCCN2CCOCC2)c2c1CCCC2)Nc1ccccc1Cl | -1% | . | 109% | . | . | 8%
N#Cc1c2n(c(=S)n(-c3ccccc3)c1=O)CCCCC2 | -20% | -7 | -20% | 28% | 14* | -15%
COc1ccc(NC(=O)c2cc(-c3ccccc3O)no2)cc1 | 4% | . | . | . | . | .
CCCCn1c(=O)c(CC(C)=O)nc2ccccc21 | ? | -2 | -21% | 12% | -2 | -22%
CCOC(=O)c1[nH]c2ccccc2c1NC(=O)CC(C)C | 8% | -2 | -13% | 2% | -6 | 0%
CCCc1ccc2oc(C(=O)NCCc3cnn(C)c3)c(C)c2c1 | -7% | 104* | 134% | -7% | 34* | -4%
O=C(Nc1nc2ccccc2s1)C1CCN(S(=O)(=O)c2cc([N+](=O)[O-])ccc2Cl)CC1 | 8% | 50* | 7.9µM* | -1% | 21* | -24%
CCN(CC)c1cc(Oc2ccccc2)ncn1 | -15% | 73* | -6% | -5% | 19* | 1%
CCc1ccc(OCc2ccc(C(=O)OC)o2)cc1 | -8% | 154* | -15% | -2% | 67* | 23%
Cc1ccc2cc(CN(Cc3ccc(F)cc3)Cc3nnnn3C3CCCC3)c(=O)[nH]c2c1 | 0% | 15 | 2% | -1% | 12* | -3%
SMILES | AmpC detergent | Shiga inhibitor | AmpC inh no detg | SARS PLpro yeast | CHX counter | AMA1 RON2 block
Cc1cccc(N2C(=O)NC(=O)/C(=C\c3cc(C)n(-c4sc5c(c4C#N)CCCC5)c3C)C2=O)c1C | -7% | -5 | 32µM* | -16% | -2 | 0%
COc1ccc(-n2nnnc2SCC(=O)c2ccc3c(c2)OCCO3)c(OC)c1 | -11% | 25 | -22% | 17% | -2 | -2%
Nc1nnc(SCc2cccc(C(F)(F)F)c2)s1 | -12% | 18 | -4% | -4% | 11* | -14%
COc1ccc(-c2nc(C#N)c(NCCCN3CCOCC3)o2)cc1 | 5% | 24 | 28µM* | ? | -3 | 26%
C(=C\c1ccco1)/C1=NN(c2ccccc2)C(c2ccco2)C1 (centres undefined) | -11% | 80* | -49% | -22% | 40* | 0%
COc1ccc(-c2noc(-c3ccc4c(c3)OCO4)n2)cc1 | -12% | 18 | -9% | 5% | 14* | 21%
O=[N+]([O-])c1cccc(-c2noc(COc3ccccc3)n2)c1 | 4% | 43 | -26% | 2% | 27* | -16%
O=C(Nc1nccs1)c1ccc2ccccc2c1 | -5% | 79* | -41% | 2% | 52* | 52%
COc1ccc(Nc2ncnc3ccc(Br)cc23)cc1OC | 6% | 2 | 2% | 2% | -5 | -12%
CC(C)c1ccc2[nH]c3c(c2c1)[C@@H]1CCN2C(=O)CCC[C@H](C3)[C@H]12 | ? | 35* | 126% | -7% | 22* | -21%
CCOC(=O)c1c(N)sc(C(=O)OC)c1C | -7% | 40 | -19% | -2% | 17 | 87%
COc1ccc(Cl)cc1NC(=O)C/C(C)=N/NC(=O)Cc1ccccc1 | -6% | 44* | 69% | -2% | 15 | 99%
O=c1sc(N2CCN(c3ccccc3F)CC2)nc2ccsc12 | ? | 56* | -4% | 2% | 37* | -3%
CSC1=NCCN1C(=O)c1ccc(Br)o1 | -11% | 92* | 23% | 21% | 39* | 5%
Cc1cc(C)c(C)c(OCC(=O)N2CCN(c3ccccn3)CC2)c1 | 3% | -6 | 59% | -8% | -3 | 0%
CC(NC(=O)c1ccc([N+](=O)[O-])cc1Cl)C1CC2CCC1C2 (centres undefined) | 2% | 43 | -19% | -2% | 14* | -3%
Cc1ccc2nc(Cl)c(/C=N/NC(=O)[C@H]3C[C@@H]3c3ccccc3)cc2c1 | -7% | 19 | -30% | -17% | 9 | 16%
CCOc1cc(/C=N/Nc2ccc(C(=O)O)cc2)ccc1OC(=O)c1ccccc1C | 6% | 42 | -48% | 1% | 42* | -8%
CC(=O)c1cccc(NC(=S)NC(=O)c2cccc(C)c2)c1 | -8% | 83* | -26% | -11% | 40* | 24%
Cc1ccc(NC2=C(NCCO)C(=O)c3ccccc3C2=O)cc1 | -10% | 87* | -21% | -3% | 32* | ?
O=C(Nc1ccccc1C(F)(F)F)c1cc(S(=O)(=O)N2CCOCC2)ccc1F | 0% | 14 | -3% | 18% | -2 | -2%
Cc1sc(N/N=C/c2cccs2)nc1-c1ccccc1 | 0% | 84* | -28% | 2% | 43* | 37%
Cc1cccc(C(=O)OCC(=O)NCC2CCCO2)c1O (centres undefined) | -14% | . | -21% | 5% | . | 15%
CN1CCc2c(OCC(=O)NC3CCCCC3)cccc2C1=O | -9% | -4 | 89% | -3% | 9 | 17%
